Only some compounds are listed: those with a hit (about 7.5% of all), similar ones and a draw of the others.
B2AR arrestin: qHTS assay of beta-arrestin-biased ligands of beta2-adrenergic receptor; Beta-2 adrenergic receptor (Homo sapiens), P07550; beta-arrestin recruitment to beta2AR, cell-based reporter; Potency, µM (series often up to 46.1 µM), without a hit: at the top dose activation, actives largely listed as activators; 330,000 compounds, 0.02% hits; AID 492947, 2010;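 further: potency means the concentration at half of the fitted maximal effect; 0% = DMSO controls and full agonism = EC100 isoproterenol or metaproterenol; nearly all actives have a fitted effect of over 65% in size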
TSHR antag: Antagonists of the Thyroid Stimulating Hormone Receptor: HTS campaign. activity change, negative = inhibition, % at 11.5 µM. Thyrotropin receptor (Homo sapiens), P16473. AID 504810, 2011. 330,000 compounds, 0.2% hits. TSHR-expressing cells, TSH-stimulated cAMP HTRF, 2 h; active compounds read low;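 active means activity change below a set negative limit, meaning inhibition stronger than a set level, cut at about -70% in these data; inconclusive means activity change between two set negative limits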
Target sequence (P16473 whole entry, looked up): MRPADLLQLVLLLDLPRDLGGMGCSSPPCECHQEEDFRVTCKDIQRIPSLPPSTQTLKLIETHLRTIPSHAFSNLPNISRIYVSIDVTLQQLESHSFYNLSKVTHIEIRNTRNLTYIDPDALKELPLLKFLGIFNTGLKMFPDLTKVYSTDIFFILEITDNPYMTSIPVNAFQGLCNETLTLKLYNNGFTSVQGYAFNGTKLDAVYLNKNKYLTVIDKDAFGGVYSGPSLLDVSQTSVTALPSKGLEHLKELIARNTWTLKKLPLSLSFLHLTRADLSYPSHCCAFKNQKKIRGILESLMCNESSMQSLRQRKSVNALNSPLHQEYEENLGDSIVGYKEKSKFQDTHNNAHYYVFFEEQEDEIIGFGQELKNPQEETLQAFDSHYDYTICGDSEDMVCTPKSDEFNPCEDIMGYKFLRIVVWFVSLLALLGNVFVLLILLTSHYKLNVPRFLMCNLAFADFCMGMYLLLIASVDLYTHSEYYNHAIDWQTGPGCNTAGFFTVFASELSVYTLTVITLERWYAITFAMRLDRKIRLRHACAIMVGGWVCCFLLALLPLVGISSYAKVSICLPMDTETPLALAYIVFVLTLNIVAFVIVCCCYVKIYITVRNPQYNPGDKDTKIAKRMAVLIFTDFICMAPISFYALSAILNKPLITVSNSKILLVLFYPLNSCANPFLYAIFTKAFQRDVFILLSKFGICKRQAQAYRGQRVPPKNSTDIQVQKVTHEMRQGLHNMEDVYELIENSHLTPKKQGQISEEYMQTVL
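Freshly harvested TSHR cells receive pin-tooled compound, then EC80 TSH at 4nM final. After 2 hours at 37 deg C, antibody in lysis buffer and cAMP-d2 are added; 30 minutes at ambient temperature precede the HTRF read.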
Gal4-VP16 FLuc: VP16 counterscreen qHTS for inhibitors of ROR gamma transcriptional activity; Drosophila S2 Gal4-VP16 UAS-luciferase, luminescence, 20 h; Potency, µM (titrated, usually from 53.6 µM), for inactives: top-dose activity, negative = inhibition, most hits filed as inhibitors; 310,000 compounds, 3.5% hits; AID 2546, 2010;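 further: Gal4-VP16 expression switched on by copper sulfate through the metallothionein promoter; potency means the concentration at half of the fitted maximal effect; nearly all actives have a fitted effect of over 50% in size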
RORg inh: qHTS for inhibitors of ROR gamma transcriptional activity; Drosophila S2 Gal4-RORgamma UAS-luciferase reporter, 20 h; Nuclear receptor ROR-gamma (Mus musculus), P51450; 310,000 compounds, 5.4% hits; Potency, µM (series often up to 53.6 µM), for the others: at the highest dose activity change, negative = inhibition, most hits filed as inhibitors; further: potency means the concentration at half of the fitted maximal effect; nearly all actives have a fitted effect of over 60% in size
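Stable Schneider cell line, Gal4 DNA-binding domain fused to ROR gamma, UAS-luciferase. Cmpd 1 hr RT → CuSO4 700 uM final → 20 hr RT → luciferase reagent 10 min → luminescence.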
ELG1 repair inh: qHTS screen for small molecules that inhibit ELG1-dependent DNA repair in human embryonic kidney (HEK293T) cells expressing luciferase-tagged ELG1 | HEK293T ELG1-luciferase reporter, luminescence, 16 h; DNA damage induced by 5-fluorouridine | Potency, µM (highest dose often 46.1 µM), inactives show at the highest dose activity change, negative = inhibition, hits mostly inhibitors | 330,000 compounds, 2.3% hits | AID 504467, 2011; further: potency means the concentration at half of the fitted maximal effect; nearly all actives have a fitted effect of over 55% in size
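Reporter activity after DNA damage by 5-fluorouridine is monitored. Compound-treated cells incubate 16 hr at 37 °C, then ONE-Glo is added for 30 min before luminescence reading.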
Active calls of the source: *; ? = inconclusive; · = not tested or not shown; [ ] = another dose, or the depositor's remark. Unless noted, the call rests on the fitted dose curve; in most records, active means well fitted curve in the direction sought with a large enough effect; inconclusive means small, poorly fitted or top-dose-only effect, or another doubt; inactive means no such curve, though single readings can be large; an effect the other way counts as inactive or inconclusive. Unless noted, on the % scale 0 is the no-effect control and ±100 the full control effect.

SMILES	B2AR arrestin	TSHR antag	Gal4-VP16 FLuc	RORg inh	ELG1 repair inh
CC(=O)Oc1cc(C(=O)OCC(=O)N2CCc3ccccc3C2)cc(OC(C)=O)c1OC(C)=O	0%	-7	·	·	?
COc1ccc(Cl)cc1NC(=O)CN(C)C(=O)CCSc1ccc(C)cc1	0%	-2	·	·	?
Cc1n[nH]c(=S)n1/N=C/c1ccccc1OCc1ccc(Cl)cc1Cl	0%	-9	7.1µM*	2.8µM*	0%
COc1ccc(OC)c(-c2cc(C(=O)N3CCN(c4ncccn4)CC3)c3ccccc3n2)c1	0%	-12	-5%	?	13µM*
O=C(CNS(=O)(=O)c1ccccc1)N/N=C/c1ccccc1[N+](=O)[O-]	-1%	2	2%	14%	-6%
Cc1occc1C(=O)N/N=C/C(Br)=C\c1ccccc1	-1%	-4	?	-39%	?
CCCCCCCC/C=C\CCCCCCCCN	·	·	-15%	13%	·
CCOC(=O)CCc1c(C)c2ccc(OCc3ccc([N+](=O)[O-])cc3)cc2oc1=O	0%	-1	2%	15%	1%
C[C@H](NC(=O)[C@@H]1C[C@H]1[C@@H](NC(=O)OCc1ccccc1)c1ccccc1)c1ccccc1	·	·	-21%	-24%	·
COC(=O)c1ccc(CSc2ncnc3sc(C)c(C)c23)o1	0%	-11	?	18µM*	4%
CCC(=O)O[C@@]1(C(=O)SCF)[C@@H](C)C[C@H]2[C@@H]3C[C@@H](F)C4=CC(=O)C=C[C@@]4(C)[C@]3(F)[C@@H](O)C[C@]21C	·	·	-4%[17 µM]	-23%[2.98 µM]	·
S=c1[nH]nc(COc2ccc3c(c2)OCO3)n1-c1ccccc1	0%	-6	11µM*	3.5µM*	2%
S=C(Nc1cccc(Cl)c1Cl)NC1CCN(Cc2ccccc2)CC1	0%	7	?	-41%	-10%
COc1cc(OC)cc(C(=O)NCC(=O)NCC(c2ccco2)N2CCCCC2)c1 (stereo unspecified)	0%	10	·	·	5%
CC(=N\NC(=O)c1ccc([N+](=O)[O-])cc1)/C(=N/O)C(=O)Nc1ccccc1	0%	5	6.3µM*	4µM*	?
COc1ccccc1CNC(=S)NC1CCCC1	-1%	-3	7.1µM*	5.6µM*	0%
O=C1c2ccccc2C(=O)C1c1ccc2ccccc2n1	0%	-5	4µM*	?	?
COc1cc(N=Nc2cccc(S(N)(=O)=O)c2)c2ccccc2c1N	-1%	-12	-1%	11µM*	?
S=c1[nH]nc(-c2ccc(Br)cc2)n1-c1ccc2c(c1)OCCO2	0%	-13	-29%	0.4µM*	0%
CCCCn1nc2cc(C(=O)NCC34CC5CC(CC(C5)C3)C4)ccc2c1OC	0%	0	-12%	0%	?
Cc1[nH]n(C(N)=S)c(=O)c1N=Nc1ccccc1C(F)(F)F	0%	-15	2.5µM*	0.32µM*	-14%
CCCCn1c(N)c(N(CCOC)C(=O)COC(=O)COc2ccccc2C#N)c(=O)[nH]c1=O	0%	6	·	·	15%
CN(C)CC(C(=O)c1ccccc1)c1ccccc1 (stereo unspecified)	0%	-20	7.1µM*	7.1µM*	16µM*
CCn1c(C)c(/C=N/Nc2nc3ccccc3s2)c2ccccc21	-3%	25	?	5µM*	-2%
Nc1ncc(O)c(N)n1	·	·	-6%	10%	·
SMILES	B2AR arrestin	TSHR antag	Gal4-VP16 FLuc	RORg inh	ELG1 repair inh
CN(C)NC(=S)Nc1ccc(Cl)cc1	?	4	2.2µM*	?	0%
CCCC(=O)NC(c1ccco1)c1cc([N+](=O)[O-])c2cccnc2c1O (stereo unspecified)	0%	-1	5µM*	5.6µM*	21µM*
Cc1nn(-c2ccccc2)c(C)c1/C=N/NC(=O)c1cc(-c2ccc(Cl)s2)[nH]n1	2%	-28	-22%	?	?
O=C(O)c1cccnc1SC1CC(=O)N(c2ccccc2)C1=O (stereo unspecified)	0%	14	1%	-2%	-17%
CC(C)NC(=O)N1CC[C@@]2(CCCN(S(=O)(=O)c3ccccc3)C2)C1	·	·	-1%	4%	·
Cc1ccc2cn[nH]c2c1NC(=S)NC(=O)c1ccccc1	0%	13	-4%	?	0%
O=C(NC(=S)Nc1ccc(CN2CCOCC2)cc1)c1cccc([N+](=O)[O-])c1	3%	13	?	?	2%
CC(C)(C)c1ccc(C(=O)NC(=S)NNC(=O)c2cccs2)cc1	-1%	-20	7.1µM*	4µM*	?
CC(=O)Nc1ccc(S(=O)(=O)N2CCCC(C(=O)N3CCN(c4ccccc4)CC3)C2)cc1 (stereo unspecified)	-3%	-13	·	·	21µM*
CC1CCCN(c2ccc(C(=O)Nc3nnc(C4CC4)s3)cc2[N+](=O)[O-])C1 (stereo unspecified)	0%	-3	?	13µM*	-7%
C[C@@]1(C(=O)O)NCCc2cc(O)c(O)cc21	·	·	-5%	-28%	·
Cc1cc(C)cc(NS(=O)(=O)c2ccc3[nH]cc(C(=O)NCc4ccco4)c(=O)c3c2)c1	-1%	-18	-2%	0%	10µM*
Cc1ccccc1NC(=S)Nc1ccccc1	-1%	-7	?	?	-15%
CC1(C)c2ssc(=S)c2-c2ccccc2N1C(=O)c1ccco1	-1%	-74*	6%	-13%	?
COCCNC(=S)N1CCC(Cc2ccccc2)CC1	0%	-6	-2%	-30%	-12%
CN(Cc1ccccc1)C(=O)c1ccc(NC(=O)Cc2cccc(NC(=O)C3CCN(C(=O)C4CCC4)CC3)c2)cc1	-1%	0	·	·	5.2µM*
CC(C)=CCCC(C)C1CC[C@@]2(C)C3=C(CC[C@@]12C)C1(C)CCC(O)C(C)(C)C1CC3 (stereo partly specified)	·	·	3%	-34%	·
Cc1ccccc1NC(=O)c1ccc(-c2ccc(Cl)cc2Cl)o1	0%	-22	2%	3%	-1%
S=C(Nc1ccc2nsnc2c1)N1CCCCCC1	0%	6	5%	14%	0%
CC(CCC(=O)O)C1CCC2C3C(O)C[C@@H]4CC(O)CC[C@@]4(C)C3CC(O)[C@]12C (stereo partly specified)	·	·	-15%	-8%	·
O=C1CSc2ccc(C(=O)NCCc3ccc(Cl)cc3Cl)cc2N1	0%	-23	·	·	26µM*
CN(Cc1nccs1)C(=O)C1CCC(=O)N(CCCc2ccccc2)C1 (stereo unspecified)	0%	5	2%	-6%	20%
S=C(NC1CCCC1)NC1CC1	0%	15	?	13µM*	-7%
COc1cccc(NC(=O)CCNC(=O)C2CCN(S(=O)(=O)c3ccc(F)cc3)CC2)c1	0%	14	-4%	1%	9%
N#Cc1ccc(C(=O)Nc2nnc(-c3cccs3)o2)cc1	-1%	-5	1µM*	0.71µM*	?

Screening data (PubChem)
